Data as given in PubChem BioAssay.
Values without a mark were called inactive. Activity calls are given as the source filed them.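 Rule for the calls: active = inhibition at or above 50% relative to wild type and mutant plate controls; inactive = inhibition below 50%.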

Experiment: inhibitors of Chlamydomonas gravitaxis, primary screen, whole organism, Chlamydomonas reinhardtii, WT vs cilia-less mutant, absorbance, 96-well (AID 463189);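 note: 0% = wild type cc124 cells in DMSO and 100% = ciliumless bld1 mutant cells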
Conditions: OD600 absorbance, 2 days, at 10 µM, stronger effect = higher value
With c1ccc(C2CN3CCSC3=N2)cc1 (stereo not given) the inhibition was 45.3%.
For O=c1onc2cnc3ccccc3n12, the inhibition was 3.46%.
In the case of CCCc1c(-c2ccc(O)cc2)nn(-c2ccc(O)cc2)c1-c1ccc(O)cc1, the inhibition is reported as 6.07%.
Work on CCN1CCC[C@H]1CNC(=O)c1c(O)c(Cl)cc(Cl)c1OC yielded an inhibition of 0.286%.
For CC12C(=O)OC(=O)C1(C)C1CCC2O1 (stereo not given), the inhibition was -3.97%.
Work on c1ccc([C@H]2CN3CCSC3=N2)cc1 yielded an inhibition of -1.39%.
CC1CC2C3CCC4=CC(=O)C=C[C@]4(C)[C@@]3(F)[C@@H](O)C[C@]2(C)[C@@]1(O)C(=O)CO (stereo not given in full) showed an inhibition of 5.99%.
With COc1cccc(OC)c1OCCNCC1CSc2ccccc2O1 (stereo not given) the inhibition was 10.3%.
With O=C1NC(=O)C(c2ccccc2[N+](=O)[O-])=C1Nc1ccc(O)c(Cl)c1 the inhibition was 1.1%.
O=C(Cc1ccc(Cl)c(Cl)c1)OCCN1CCCC1 showed an inhibition of -10.1%.
NC(N)=NCCC[C@H](N)C(=O)O showed an inhibition of -8.92%.
Molecule CCCCOC(=O)NS(=O)(=O)c1sc(CC(C)C)cc1-c1ccc(Cn2c(CC)nc3c(C)cc(C)nc32)cc1 has an inhibition of 10.7%.
For C1CCc2nnnn2CC1, the inhibition was 5.68%.
Work on NC1(C(=O)O)CC1 yielded an inhibition of 5.31%.
With C[C@](N)(Cc1ccc(O)cc1)C(=O)O the inhibition was 6.91%.
Work on CCN(CC)C(C)C(=O)N1c2ccccc2Sc2ccccc21 (stereo not given) yielded an inhibition of 40.1%.
Work on CNC(=O)c1cc2c(cn1)[nH]c1ccccc12 yielded an inhibition of 4.1%.
Work on O=c1[nH]ccc2c(O)cccc12 yielded an inhibition of 3.93%.
For CNC(=O)[C@H]1O[C@@H](n2cnc3c(NCc4ccc(I)cc4)nc(Cl)nc32)[C@H](O)[C@@H]1O, the inhibition was 0.705%.
In the case of Nc1ncn([C@@H]2O[C@H](CO)[C@@H](O)[C@H]2O)c(=O)n1, the inhibition is reported as 3.22%.
Nc1ncnc2c1nc(Sc1ccc(Cl)cc1)n2C1OC2COP(=O)(O)O[C@@H]2[C@@H]1O (stereo not given in full) showed an inhibition of 9.99%.
CN(C)CCN(Cc1cccs1)c1ccccn1 gave an inhibition of 2.59%.
For COc1ccc(CCNC[C@@H](O)c2ccc(O)cc2)cc1OC, the inhibition was -0.226%.
With CN(C)CC[C@@H](c1ccc(Br)cc1)c1ccccn1 the inhibition was 15%.
COC(=O)[C@H]1[C@H]2C[C@@H]3c4[nH]c5cc(OC)ccc5c4CCN3C[C@H]2C[C@@H](OC(=O)c2cc(OC)c(OC)c(OC)c2)[C@@H]1OC showed an inhibition of -3.87%.
CN(C)CCCCSC(=N)N gave an inhibition of 0.024%.
Molecule CC(N)=NCCC[C@H](N)C(=O)O has an inhibition of 5.15%.
With N[C@@H](CCC(=O)N[C@H](CSN=O)C(=O)NCC(=O)O)C(=O)O the inhibition was 3.12%.
For OCCN1CCN(CC/C=C2/c3ccccc3Sc3ccc(C(F)(F)F)cc32)CC1, the inhibition was 15.6%.
Molecule O=C1C2C=CC=CC2=NC(=S)N1CCN1CCC(=C(c2ccc(F)cc2)c2ccc(F)cc2)CC1 (stereo not given) has an inhibition of -0.94%.
With CN(CCOc1ccc(C[C@H](Nc2ccccc2C(=O)c2ccccc2)C(=O)O)cc1)c1ccccn1 the inhibition was 1.04%.
In the case of C[C@H]1c2cccc(O)c2C(O)=C2C(=O)[C@]3(O)C(O)=C(C(N)=O)C(=O)[C@@H](N(C)C)[C@@H]3[C@@H](O)[C@@H]21, the inhibition is reported as 64.7% (active).
O=C(/C=C/c1ccc(O)cc1)c1ccc(O)cc1O showed an inhibition of 2.79%.
Molecule Cc1cc2c(cc1Cl)N(C(=O)Nc1ccnc3ccccc13)CC2 has an inhibition of -0.614%.
Work on CC(=O)CCCCn1c(=O)c2c(ncn2C)n(C)c1=O yielded an inhibition of -0.901%.
O=C(O)CN(CCN(CC(=O)O)CC(=O)O)CCN(CC(=O)O)CC(=O)O showed an inhibition of 6.57%.
O=c1ccc2c(OCCCCc3ccccc3)c3ccoc3cc2o1 showed an inhibition of 10.5%.
For N[C@H](C(=O)O)[C@H]1C[C@@H]1C(=O)O, the inhibition was 2.25%.
Molecule NC/C=C/C(=O)O has an inhibition of 9.04%.
NNCCc1ccccc1 gave an inhibition of 3.74%.
